According to PubChem BioAssay (NCI):
About 83,000 compounds went through this panel and 20% of them were active in at least one assay; those are over-represented in the sample as a whole.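 Each cell line was grown in a 96-well plate and treated with one concentration of compound for 48 hours. Values below 10 were considered active.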 The source made the active and inactive calls.

Tests used:
Experiment in all cases: NCI-60 one-dose screen, 48 h (100 = growth as untreated, 0 = no growth, -100 = all killed)
Conditions in all cases: 10 µM unless noted
[1] = tested on: T-47D breast
[2] = tested on: BT-549 breast
[3] = tested on: MDA-MB-435 melanoma
[4] = tested on: SW-620 colon
[5] = tested on: MCF7 breast
[6] = tested on: HCT-116 colon
[7] = tested on: HCC-2998 colon
[8] = tested on: KM12 colon

Measured: growth

O=S(=O)(NCCNc1nccc(-c2c(-c3cccc(F)c3)nc3sccn23)n1)c1ccc(Cl)cc1
inactive: [1] 43.2% | [2] 71.3% | [3] 26.3% | [4] 59.6% | [5] 24.7% | [6] 34% | [7] 83.4% | [8] 47.7%

CCOC(=O)c1cc(C(=O)c2ccc(OC)c(OC)c2)n2ccc(/C=C/c3cc[n+](CC(=O)c4ccc(OC)c(OC)c4)cc3)cc12
inactive: [1] 89.9% | [2] 96.6% | [3] 99.4% | [4] 96.7% | [5] 91.1% | [6] 89.7% | [7] 98.8% | [8] 100%

CCCN1[C@@H]2CC[C@H]1/C(=C\c1ccc(OC)c(OC)c1)C(=O)/C2=C/c1ccc(OC)c(OC)c1
inactive: [1] 25.1% | [2] 51.8% | [3] 39.6% | [4] 43% | [5] 30.2% | [6] 22.1% | [7] 86.7% | [8] 54.6%

CCOc1ccc(/C=N/Nc2cc(C)nc3ccc(Br)cc23)cc1
inactive: [1] 89.2% | [2] 91.3% | [3] 92.6% | [4] 55.2% | [5] 75.8% | [6] 36.6% | [7] 100% | [8] 84.6%

c1ccc2c(-c3nccs3)c[nH]c2c1
inactive: [1] 96.3% | [2] 86.6% | [3] 101% | [4] 99.1% | [5] 79.8% | [6] 95.7% | [7] 107% | [8] 96.3%

CCOc1ccc(Nc2nc(-c3ccc4c(c3)NC(=O)CO4)cs2)cc1
inactive: [1] 24.6% | [2] 47% | [3] 30.7% | [4] 82.5% | [5] 38.1% | [6] 40.7% | [7] 86% | [8] 67.9%

Cc1ccc(NC(C(=O)c2ccccc2)c2ccccc2)cc1 (stereo not given)
inactive: [1] 25.9% | [2] 42.2% | [3] 30.6% | [4] 67.1% | [5] 38.5% | [6] 35.6% | [7] 55.1% | [8] 23.7%

COc1ccc(C(=O)c2cc(C)c(OC)c(C)c2)c(OC)c1N(C(=O)CCl)C(=O)CCl
inactive: [1] 51.2% | [4] 20.3% | [5] 14% | [7] 13.5%
active: [2] 3.05% | [3] -46.8% | [6] -0.69% | [8] 6.61%

Cc1cccc(NC(=O)Nc2ccc(-n3cnc4cc(-c5ccc(O)cc5)ccc43)cc2)c1
active: [1] 4.01%
inactive: [2] 70.8% | [3] 25.9% | [4] 29.6% | [5] 16.9% | [6] 16.1% | [7] 63.6% | [8] 13%

CC1=C(C(=O)/C=C/c2c[nH]c3ccccc23)C(c2ccccc2)NC(=S)N1 (stereo not given)
inactive: [1] 98.6% | [2] 107% | [3] 97.4% | [4] 91.7% | [5] 95.4% | [6] 93.3% | [7] 108% | [8] 106%

O=C1Nc2cc(-c3cccc(O)c3)ccc2/C1=C/c1ccc[nH]1
active: [1] -0.905% | [2] 0.113% | [3] 5.05% | [8] 0.211%
inactive: [4] 18.9% | [5] 10.5% | [6] 11.6% | [7] 14.8%

CCCCCOc1ccc(/C=N/Nc2cc(C)nc3ccc(Cl)cc23)cc1
inactive: [1] 68.6% | [2] 103%
active: [3] -75.6% | [4] -73.8% | [5] -73.6% | [6] -64.5% | [7] -67.7% | [8] -84.6%

O=C(CSc1nc2ccccc2[nH]1)NCc1ccccc1
inactive: [1] 92% | [2] 105% | [3] 95.8% | [4] 99.2% | [5] 95.5% | [6] 107% | [7] 102% | [8] 105%

COc1cc(/C=C\c2cc(OC)c(OC)c(OC)c2)cc(NC(=O)/C=C/c2cc(OC)c(OC)c(OC)c2)c1OC
active: [3] -13.1%
inactive: [1] 19.6% | [2] 26.2% | [4] 57% | [5] 27.6% | [6] 41.1% | [7] 70.8% | [8] 28.7%

O=C(/C=C/c1ccc(Cl)cc1)c1ccc(NC(=O)N2CCN(c3cc4c(cc3F)c(=O)c(C(=O)O)cn4C3CC3)CC2)cc1
inactive: [1] 76.4% | [2] 52.2% | [3] 98.8% | [4] 97.2% | [5] 22.6% | [6] 11.8% | [7] 102% | [8] 85.8%

COc1cc(CC(=O)c2ccc(O)c(OC)c2)ccc1O
inactive: [1] 89.6% | [2] 110% | [3] 112% | [4] 102% | [5] 96.9% | [6] 100% | [7] 103% | [8] 103%

COc1ccc(C(=O)c2nc3ccccc3n2CC(=O)c2ccc(F)cc2)cc1
active: [3] -16.4%
inactive: [1] 91.6% | [2] 93.2% | [4] 46% | [5] 62.9% | [6] 89.5% | [7] 65.3% | [8] 56.2%

O=C1Nc2cc(-c3ccc(NC(=O)C4CC4)cc3)ccc2/C1=C/c1ccc[nH]1
inactive: [1] 21.7% | [2] 104% | [3] 99.9% | [4] 113% | [5] 12.8% | [6] 104% | [7] 111% | [8] 39.8%

CCCOC(=O)N[C@H]1CCc2cc(OC)c(OC)c(OC)c2-c2ccc(SC)c(=O)cc21
active: [3] -40.4% | [6] 7.65% | [8] -11.3%
inactive: [1] 39.3% | [2] 10.2% | [4] 18.4% | [5] 15.6% | [7] 23%

CC1(C)CC[C@]23CC[C@]4(C)[C@H](CC[C@@H]5[C@@]6(C)CCCNC(C)(C)[C@@H]6CC[C@]54C)[C@H]2[C@H]1OC3
inactive: [2] 76.4%
active: [1] 2.46% | [3] -80% | [4] -71.9% | [5] -25% | [6] -99.4% | [7] -55.5% | [8] -69%

COc1ccccc1/C=C1\Oc2cc(OCCN3CCCC3)ccc2C1=O
inactive: [1] 90.1% | [2] 84.2% | [3] 94% | [4] 74% | [5] 68.1% | [6] 47.1% | [7] 75.8% | [8] 88.8%

CCOC(=O)/C(C#N)=C1/NNC(=Nc2cccnc2)S1
inactive: [1] 88.7% | [2] 103% | [3] 99.2% | [4] 94.9% | [5] 106% | [6] 91.9% | [7] 113% | [8] 102%

C=C(C)[C@@H]1CC[C@]2(C(=O)N3CCN(C)CC3)CC[C@]3(C)[C@H](CC[C@@H]4[C@@]5(C)C/C(=C/c6ccncc6)C(=O)C(C)(C)[C@@H]5CC[C@]43C)[C@@H]12
inactive: [1] 48.3% | [2] 66.3% | [3] 56.4% | [4] 39.6% | [5] 19% | [6] 17.6% | [7] 62.5% | [8] 51.3%

C/C=C(\C)C(=O)NC1=CC[C@@]2(C)C(=CCC3C2CC[C@@]2(C)C3CC[C@@H]2C(C)N(C)C)C1=O (stereo not given in full)
inactive: [1] 46.7% | [2] 37.6% | [5] 10.3% | [6] 10.4% | [7] 31.3% | [8] 19.6%
active: [3] -2.62% | [4] -11%

CCOC(=O)C1=C(C)NC(SCc2cc(=O)oc3ccc(F)cc23)=N[C@@H]1c1cccc2ccccc12
inactive: [1] 82.4% | [2] 102% | [3] 99.1% | [4] 101% | [5] 84.3% | [6] 76.9% | [7] 105% | [8] 97.7%

C[C@H]1[C@H](C)CC[C@]2(C(=O)NCC#CCN3CCN(C)CC3)CC[C@]3(C)C(=CC[C@@H]4[C@@]5(C)Cc6c([nH]c7ccccc67)C(C)(C)[C@@H]5CC[C@]43C)[C@H]12
inactive: [1] 76.7% | [2] 99.6% | [3] 52.2% | [4] 57.5% | [5] 41.3% | [6] 25.8% | [7] 76.6% | [8] 75.2%

N#Cc1c(NCc2ccccc2I)sc2c1CCCCC2
inactive: [1] 73.3% | [2] 102% | [3] 99.9% | [4] 97.2% | [5] 80% | [6] 90.3% | [7] 113% | [8] 96.6%

COc1ccccc1/C(C)=N/NC(=O)CSc1nc2ccccc2c(=O)n1Cc1ccc(S(N)(=O)=O)cc1
inactive: [1] 97.6% | [2] 99.3% | [3] 103% | [4] 100% | [5] 89.2% | [6] 95.9% | [7] 95.9% | [8] 102%

Nc1n[nH]c2cccc(C#Cc3cccc(C(=O)Nc4cc(CN5CCOCC5)cc(C(F)(F)F)c4)c3)c12
inactive: [1] 37.1% | [2] 57.9% | [3] 23.4% | [4] 30.9% | [5] 44.2% | [6] 14.1% | [7] 45% | [8] 13.1%

O=[N+]([O-])CC(c1ccccc1)c1c[nH]c2ccccc12 (stereo not given)
active: [3] -14.6%
inactive: [1] 45.1% | [2] 56.6% | [4] 27.9% | [5] 29.9% | [6] 32.7% | [7] 77.2% | [8] 43.6%
